Data taken from PubChem BioAssay (Tox21).
Inconclusive results are not listed. Entries that show only a call come without a potency. A structure can be active in one record and inactive in another. Active and inactive are the calls of the source. Calls follow the shape of the full dose curve.

The compounds below were run against Retinoic acid receptor RXR-alpha (Homo sapiens) (UniProt P19793) (assay: qHTS assay to identify small molecule agonists of the RXR signaling pathway (AID 1159527; also: nearly all actives have a fitted effect of over 35% in size)). Conditions: HEK293T RXRa-UAS-bla, beta-lactamase ratio, 16 h; series mostly up to 76.8 µM; activation: at the top concentration.
Retinoic acid receptor RXR-alpha (Homo sapiens), sequence (P19793 whole entry, looked up): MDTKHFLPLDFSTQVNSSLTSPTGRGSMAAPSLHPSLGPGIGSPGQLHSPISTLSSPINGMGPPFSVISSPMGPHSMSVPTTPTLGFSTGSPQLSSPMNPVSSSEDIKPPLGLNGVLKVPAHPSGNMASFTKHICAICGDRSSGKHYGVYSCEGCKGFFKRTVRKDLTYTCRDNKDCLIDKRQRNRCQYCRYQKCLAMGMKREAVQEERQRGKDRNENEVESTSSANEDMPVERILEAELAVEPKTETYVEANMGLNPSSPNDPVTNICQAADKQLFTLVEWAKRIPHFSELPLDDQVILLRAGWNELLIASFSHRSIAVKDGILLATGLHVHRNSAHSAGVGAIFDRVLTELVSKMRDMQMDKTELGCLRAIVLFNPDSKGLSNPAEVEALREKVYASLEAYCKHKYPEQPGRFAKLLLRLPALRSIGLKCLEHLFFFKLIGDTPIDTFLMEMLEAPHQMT
Procedure, shortened: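 qHTS of the Tox21 10K library in GeneBLAzer RXR-alpha HEK 293T cells carrying a beta-lactamase reporter […]; 16 hr treatment, 9-cis retinoic acid as agonist control, FRET read-out.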
Potency is read from the fitted curve at half-maximal effect.

Structure (SMILES)	Potency	activation
COc1ccc(C=O)cc1	inactive	–
CCN(N=O)C(N)=O	inactive	–
Cc1cc(C)cc(C)c1	inactive	–
CC(O)CCO (configuration not stated)	inactive	–
O=C(NC(=O)c1c(F)cccc1F)Nc1ccc(Cl)cc1	inactive	–
CCC(C)(c1ccc(O)cc1)c1ccc(O)cc1	–	-19.7% (inactive)
CCCCN(CCCC)N=O	–	2.94% (inactive)
CC(C)(c1cc(Cl)c(O)c(Cl)c1)c1cc(Cl)c(O)c(Cl)c1	–	-11.2% (inactive)
Nc1ccc(Cl)c(Cl)c1	inactive	–
CN(C)C(=O)Nc1ccc(Cl)cc1	–	9.99% (inactive)
Oc1cc(Cl)c(Cl)cc1Cl	–	-14.8% (inactive)
C=CCN(CC=C)C(=O)C(Cl)Cl	inactive	–
Oc1ccc(-c2ccccc2)cc1	5.42 µM (active) and inactive	–
C=CCc1ccc(OC)cc1	inactive	–
COP(=S)(OC)Oc1cc(Cl)c(Cl)cc1Cl	inactive	–
CCOC(=O)C(C)OC(=O)c1cc(Oc2ccc(C(F)(F)F)cc2Cl)ccc1[N+](=O)[O-] (configuration not stated)	–	-10.7% (inactive)
CC(C)(C)c1ccccc1O	inactive	–
CNC(=O)Oc1cccc2c1OC(C)(C)O2	inactive	–
c1nc[nH]n1	–	0.28% (inactive)
O=C(O)C(F)(F)C(F)(F)C(F)(F)C(F)(F)C(F)(F)C(F)(F)C(F)(F)F	–	9.37% (inactive)
CCCCCc1cc(O)cc(O)c1	–	-16.3% (inactive)
CCC(C)c1ccc(O)cc1 (configuration not stated)	inactive	–
COC(=O)c1sccc1S(=O)(=O)NC(=O)Nc1nc(C)nc(OC)n1	inactive	–
CCC(C)(C)c1ccc(O)cc1	inactive	–
COP(=O)(OC)OC	–	5.91% (inactive)
c1ccc(P(c2ccccc2)c2ccccc2)cc1	inactive	–
Cc1ccc2c(c1N)C(=O)c1ccccc1C2=O	inactive	–
